21 compounds from PubChem BioAssay (NCATS) can be followed below.

Each structure is given as a SMILES string. Values joined by “and” are separate entries in the source; they are usually repeats but may differ in a detail not shown here. Identical values can stand only once. Results filed as inconclusive are left out. Values without a mark were called inactive. Active and inactive are the calls of the source. Calls come from the whole dose curve; as a rule, active = well fitted inhibition curve with a large enough effect; inconclusive = small, poorly fitted or top-dose-only effect; inactive = flat fitted curve, though single readings scatter.

Assay [1] in a line: Drug repurposing screens with cells derived from glioblastoma tumor samples (AID 1345199). Note: nearly all actives have a fitted effect of over 40% in size. Conditions: GBM patient neurospheres viability, ATP luminescence, 48 h. A digest of the protocol:
(§1)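 Four patient lines of CD133+ GBM neurospheres were screened at several concentrations; hits were retested in those lines plus three slower-growing GBM lines, using 48-hour treatment and ATP-based viability.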

Another assay has as its system astro (control astrocytes). The description is as above. The conditions noted are these: viability, ATP luminescence, 48 h; series mostly up to 45.9 µM. A digest of the protocol:
as §1

Setting [2] is: at 20 µM (top of the series), tumour line C.
Where [3] appears, read: at 21.2 µM (top of the series), tumour line B.
The mark [4] stands for this setting: at 21.2 µM (top of the series), tumour line D.
Setting [5] is: at 45.9 µM (top of the series), tumour line B.
Setting [6] is: at 45.9 µM (top of the series), tumour line D.
The mark [7] stands for this setting: at 46.1 µM (top of the series), tumour line C.
% is set by controls: 0 for no effect and ±100 for the full control effect; potency is the fitted concentration of half-maximal effect.

In the case of `NC(=O)OCC(O)COc1ccc(Cl)cc1` (configuration not stated), the activity, negative = cell killing in assay [1] (setting [2]) was 0.2%; in assay [1] (setting [3]) it was -15.4%; in assay [1] (setting [4]), -22.6%.

Take `CC(C)CCCCCCc1ccc(O)cc1`: in assay [1] (tumour line A), the Potency is 22.4 µM (active).

As for `S=C1SCN(Cc2ccccc2)CN1Cc1ccccc1`, the Potency in assay [1] (tumour line A) is 11.2 µM (active).

For `CN1C(C(=O)Nc2ccccn2)C(=O)c2sc(Cl)cc2S1(=O)=O` (configuration not stated), the activity, negative = cell killing was -14.7% in assay [1] (setting [5]), -14% in assay [1] (setting [6]) and -4.03% in assay [1] (setting [7]). The Potency result in the assay on astro was “inactive”.

Consider `CC(C)CN(C[C@@H](O)[C@H](Cc1ccccc1)NC(=O)O[C@@H]1CCOC1)S(=O)(=O)c1ccc(N)cc1`, for which the activity, negative = cell killing in assay [1] (setting [5]) is -6.03%; in assay [1] (setting [6]), -14.3%; in assay [1] (setting [7]), -3.48%. Moreover, in the assay on astro, the Potency result was “inactive”.

For the compound `NCC[C@H](O)C(=O)N[C@@H]1C[C@H](N)[C@@H](O[C@H]2O[C@H](CN)[C@@H](O)[C@H](O)[C@H]2O)[C@H](O)[C@H]1O[C@H]1O[C@H](CO)[C@@H](O)[C@H](N)[C@H]1O`, the activity, negative = cell killing in assay [1] (setting [5]) is -16.5%; in assay [1] (setting [6]) it was -17.9%; in assay [1] (setting [7]), -4.11%. In addition, the Potency result in the assay on astro is “inactive”.

Regarding `CCCCCCCCCCCCCCCC(=O)OC[C@@H](O)[C@H]1OC[C@H](O)[C@H]1O`, the activity, negative = cell killing in assay [1] (setting [5]) was -4.52%; in assay [1] (setting [6]) it was 10.4%; in assay [1] (setting [7]) it was -6.66%. Also, the Potency result in the assay on astro is “inactive”.

Consider `CCc1cn([C@H]2C[C@H](O)[C@@H](CO)O2)c(=O)[nH]c1=O`, for which the activity, negative = cell killing was -28.6% in assay [1] (setting [5]); -5.04% in assay [1] (setting [6]); -8.93% in assay [1] (at 46 µM (top of the series), tumour line A). The Potency result in the assay on astro is “inactive”.

On to `NC(=O)[C@H]1O[C@@H](O)[C@H](O)[C@@H](O)[C@@H]1O`, for which the activity, negative = cell killing in assay [1] (setting [5]) is -7.58%; in assay [1] (setting [6]), -15.7%; in assay [1] (setting [7]) it was -23.5%. Besides, in the assay on astro, the Potency entry was “inactive”.

Consider `C=CC1=C(C(=O)O)N2C(=O)[C@@H](NC(=O)/C(=N/OCC(=O)O)c3csc(N)n3)[C@H]2SC1` (stereo in doubt), for which the activity, negative = cell killing in assay [1] (setting [2]) is 2.81%; in assay [1] (setting [3]), -6.13%; in assay [1] (setting [4]), -19.8%. In addition, in the assay on astro, the Potency entry was “inactive”.

Turning to `CC(C)=CCC/C(C)=C/C=C/C(C)=C/C=C/C(C)=C/C=C/C=C(C)/C=C/C=C(C)/C=C/C=C(\C)CCC=C(C)C`, the activity, negative = cell killing in assay [1] (setting [5]) was -10.4%; in assay [1] (setting [6]), -12.4%; in assay [1] (setting [7]), 14.8%. For the same compound, the Potency entry in the assay on astro is “inactive”.

As for `CC(O)[C@H]1CC[C@H]2[C@@H]3CC[C@@H]4C[C@@H](O)CC[C@]4(C)[C@H]3CC[C@]12C` (some centres not stated), the activity, negative = cell killing in assay [1] (setting [5]) was -13.1%; in assay [1] (setting [6]) it was -23.2%; in assay [1] (setting [7]), 18.8%. Further, in the assay on astro, the Potency result is “inactive”.

As to `CCc1ncnc2cc(OC)c(OC)cc12`, the activity, negative = cell killing in assay [1] (setting [5]) is -18.2%; in assay [1] (setting [6]), -1.42%; in assay [1] (setting [7]) it was -14.3%. The Potency entry in the assay with astro was “inactive”.

With `CCCCC[C@H](O)/C=C/[C@H]1[C@H](O)CC(=O)[C@@H]1C/C=C\CCCC(=O)O`, the activity, negative = cell killing in assay [1] (setting [5]) is -2.11%; in assay [1] (setting [6]), -17.7%; in assay [1] (setting [7]), -15.8%. The Potency entry in the assay on astro is “inactive”.

In the case of `O=C(O)COc1ccc(CCNS(=O)(=O)c2ccccc2)s1`, the results for the activity, negative = cell killing in assay [1] (setting [5]), in assay [1] (setting [6]) and in assay [1] (setting [7]) were -8.15%, -13.5% and -21.9%, respectively. Further, the Potency result in the assay with astro was “inactive”.

As to `CC(C)CCC[C@@H](C)[C@H]1CC[C@H]2[C@@H]3CC[C@@H]4C[C@H](O)CC[C@]4(C)[C@H]3CC[C@]12C`, the activity, negative = cell killing is -2.13% in assay [1] (setting [5]), -20.8% in assay [1] (setting [6]) and -6.49% in assay [1] (setting [7]). The Potency entry with astro was “inactive”.

Regarding `CN1CCN(C(c2ccccc2)c2ccc(Cl)cc2)CC1` (configuration not stated), the activity, negative = cell killing was 3.89% in assay [1] (setting [2]) and -16.8% in assay [1] (setting [3]). For the same compound, the Potency in assay [1] (tumour line A) was 11.2 µM (active). For the same compound, in the assay with astro, the Potency entry is “inactive”.

Regarding `CN[C@H](CC(C)C)C(=O)N[C@H]1C(=O)N[C@@H](CC(N)=O)C(=O)N[C@H]2C(=O)N[C@H]3C(=O)N[C@H](C(=O)N[C@@H](C(=O)O)c4cc(O)cc(O)c4-c4cc3ccc4O)[C@H](O)c3ccc(c(Cl)c3)Oc3cc2cc(c3O[C@@H]2O[C@H](CO)[C@@H](O)[C@H](O)[C@H]2O[C@H]2C[C@](C)(N)C(O)[C@H](C)O2)Oc2ccc(cc2Cl)[C@H]1O` (some centres not stated), the activity, negative = cell killing in assay [1] (setting [5]) was -21.4% and -13.5%; in assay [1] (setting [6]), -14.4% and -8.53%; in assay [1] (setting [7]), -11% and 8.66%. Besides, the Potency entry in the assay with astro was “inactive”.

For the compound `CC12CCC(C[N+](C)(CCC[N+](C)(C)C)C1)C2(C)C` (configuration not stated), the activity, negative = cell killing in assay [1] (setting [5]) was -11.8%; in assay [1] (setting [6]), -25.7%; in assay [1] (setting [7]), 21.9%. Further, the Potency result in the assay with astro is “inactive”.

Take `OC[C@H]1OC([S-])[C@H](O)[C@@H](O)[C@@H]1O.[Au+]` (some centres not stated): the activity, negative = cell killing was -5.43% in assay [1] (setting [5]), -19.5% in assay [1] (setting [6]) and -19.6% in assay [1] (setting [7]). In the assay with astro, the Potency entry is “inactive”.

On to `CC(=NCc1ccccc1)c1ccccc1O`, for which the results for the activity, negative = cell killing in assay [1] (setting [5]), in assay [1] (setting [6]) and in assay [1] (setting [7]) were -12.5%, -14.9% and 6.85%, respectively. For the same compound, the Potency result in the assay on astro was “inactive”.
